PubChem BioAssay AID1159580 (chemical genetic matrix, 2015)
Several values for one entry are separate records, joined by “and”; a condition that tells them apart may be missing. Identical values can stand only once. The campaign covered roughly 5,500 compounds. About 2,000 (36%) were called active. Roughly 18% stayed inconclusive and do not appear here. No stated cut-off is given here; in the data, active means normalized growth mostly below about 0.91 (no sharp cut-off); inconclusive means no clear call, values can overlap the other calls; inactive means mostly above about 0.92. The list shows a part of the results.

Test: chemical genetic growth profiling, strain panel (AID 1159580);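 further: tested at 20 µM; growth read once vehicle control cultures reached saturation at 30 °C; 1 = growth at the plate median or of vehicle wells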
Details: S. cerevisiae deletion strains, growth OD

Measured: normalized growth

O=c1c(O)c(-c2ccccc2)oc2cc(O)ccc12
0.208 (active) and 1.01 (inactive): locus YJL095W, strain BCK1, stronger effect = lower value
0.434 (active) and 1.07 (inactive): locus YHR030C, strain SLT2, stronger effect = lower value
inactive: locus YBR021W, strain FUR4, stronger effect = lower value 1.05 | locus YCR088W, strain abp1, stronger effect = lower value 0.937 | locus YDL005C, strain med2, stronger effect = lower value 0.941 | locus YDL185W, strain tfp1, stronger effect = lower value 0.928 | locus YDR159W, strain sac3, stronger effect = lower value 0.886 | locus YDR195W, strain ref2 1.07 | locus YEL061C, strain CIN8 (second series), stronger effect = lower value 0.915 | locus YER110C, stronger effect = lower value 0.92 | locus YGL078C, strain dbp3, stronger effect = lower value 0.948 | locus YGL227W, strain vid30, stronger effect = lower value 0.931 | locus YHR079C, strain IRE1, stronger effect = lower value 1.07 | locus YIL125W, strain kgd1, stronger effect = lower value 0.951 | locus YJR066W, strain TOR1, stronger effect = lower value 0.982
active: locus YAL021C, strain ccr4, stronger effect = lower value 0.572 | locus YAL026C, strain drs2, stronger effect = lower value 0.486 | locus YAL030W, strain snc1, stronger effect = lower value 0.66 | locus YBL061C, strain skt5, stronger effect = lower value 0.685 | locus YBR009C, strain hhf1, stronger effect = lower value 0.597 | locus YBR023C, strain chs3, stronger effect = lower value 0.518 | locus YBR171W, strain sec66, stronger effect = lower value 0.825 | locus YBR229C, strain ROT2, stronger effect = lower value 0.873 | locus YBR231C, strain swc5, stronger effect = lower value 0.572 | locus YBR279W, strain paf1, stronger effect = lower value 0.641 | locus YCL011C, strain gbp2, stronger effect = lower value 0.583 | locus YCL016C, strain dcc1, stronger effect = lower value 0.711 | locus YCL029C, strain bik1, stronger effect = lower value 0.779 | locus YCL061C, strain MRC1, stronger effect = lower value 0.799 | locus YCL069W, strain vba3, stronger effect = lower value 0.864 | locus YDL035C, strain GPR1, stronger effect = lower value 0.432 | locus YDL040C, strain nat1, stronger effect = lower value 0.847 | locus YDL074C, strain BRE1, stronger effect = lower value 0.455 | locus YDL101C, strain DUN1, stronger effect = lower value 0.697 | locus YDL192W, strain arf1, stronger effect = lower value 0.664 | locus YDR001C, strain nth1, stronger effect = lower value 0.887 | locus YDR069C, strain doa4, stronger effect = lower value 0.413 | locus YDR101C, strain arx1, stronger effect = lower value 0.903 | locus YDR137W, strain rgp1, stronger effect = lower value 0.38 | locus YDR150W, strain NUM1, stronger effect = lower value 0.707 | locus YDR162C, strain NBP2, stronger effect = lower value 0.121 | locus YDR297W, strain sur2, stronger effect = lower value 0.77 | locus YDR318W, strain mcm21, stronger effect = lower value 0.708 | locus YDR334W, strain swr1, stronger effect = lower value 0.704 | locus YDR335W, strain msn5, stronger effect = lower value 0.757 | locus YDR388W, stronger effect = lower value 0.759 | locus YDR392W, strain spt3, stronger effect = lower value 0.369 | locus YDR502C, strain sam2, stronger effect = lower value 0.751 | locus YEL003W, strain gim4, stronger effect = lower value 0.754 | locus YEL037C, strain rad23, stronger effect = lower value 0.794 | locus YEL061C, strain CIN8, stronger effect = lower value 0.705 | locus YER015W, strain faa2, stronger effect = lower value 0.454 | locus YER016W, strain bim1, stronger effect = lower value 0.766 | locus YER111C, strain swi4, stronger effect = lower value 0.873 | locus YER155C, strain BEM2 (second series), stronger effect = lower value 0.81 | locus YER155C, strain BEM2, stronger effect = lower value 0.627 | locus YER167W, strain BCK2, stronger effect = lower value 0.676 | locus YFR010W, strain ubp6, stronger effect = lower value 0.62 | locus YGL086W, strain mad1, stronger effect = lower value 0.699 | locus YGL167C, strain pmr1, stronger effect = lower value 0.882 | locus YGL173C, strain kem1, stronger effect = lower value 0.382 | locus YGL240W, strain doc1, stronger effect = lower value 0.675 | locus YGL248W, strain PDE1, stronger effect = lower value 0.506 | locus YGL253W, strain hxk2, stronger effect = lower value 0.508 | locus YGR078C, strain PAC10, stronger effect = lower value 0.586 | locus YGR135W, strain pre9, stronger effect = lower value 0.675 | locus YGR252W, strain gcn5, stronger effect = lower value 0.701 | locus YHR013C, strain ard1, stronger effect = lower value 0.439 | locus YHR027C, strain rpn1, stronger effect = lower value 0.339 | locus YHR079C, strain IRE1 (second series), stronger effect = lower value 0.913 | locus YHR094C, strain hxt1, stronger effect = lower value 0.903 | locus YHR129C, strain ARP1, stronger effect = lower value 0.564 | locus YHR142W, strain chs7, stronger effect = lower value 0.474 | locus YHR200W, strain rpn10, stronger effect = lower value 0.825 | locus YIL066C, strain RNR3, stronger effect = lower value 0.663 | locus YIL073C, strain SPO22, stronger effect = lower value 0.326 | locus YIR030C, strain dcg1, stronger effect = lower value 0.858 | locus YJL092W, strain hpr5, stronger effect = lower value 0.79 | locus YJL095W, strain BCK1 (second series), stronger effect = lower value 0.337 | locus YJL115W, strain asf1, stronger effect = lower value 0.9 | locus YJL129C, strain trk1, stronger effect = lower value 0.809 | locus YJL134W, strain LCB3, stronger effect = lower value 0.844 | locus YJL154C, strain vps35, stronger effect = lower value 0.885 | locus YJL164C, strain tpk1, stronger effect = lower value 0.432 | locus YJL166W, strain qcr8, stronger effect = lower value 0.471 | locus YJL168C, strain set2, stronger effect = lower value 0.902 | locus YJL187C, strain SWE1 (second series), stronger effect = lower value 0.5 | locus YJL187C, strain SWE1, stronger effect = lower value 0.653 | locus YJR043C, strain POL32, stronger effect = lower value 0.387 | locus YJR075W, strain HOC1, stronger effect = lower value 0.571
